CHX counter: counter-screen hit for Shiga toxin inhibitors, cycloheximide | AID 2314 | max response, % | actives 12% (n = 300,000) | cell reporter, cycloheximide protein synthesis inhibition counterscreen; in the data active = max response mostly above about 13%, no sharp cut-off; inactive = mostly below about 14%; note: read at 38.3 µM for the half of the compounds with a filed dose
NS1 function inh: influenza NS1 inhibition | Potency, µM (highest dose often 46.1 µM) | actives 0.4% (n = 270,000); calls by dose curve; note: actives are rising curves; nearly all actives have a fitted effect of over 50% in size
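Growth recovery, yeast-based: influenza A NS1 expressed in S. cerevisiae causes slow growth, and suppressors are detected by OD600. The parent strain without NS1 is used as positive control.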
Shiga toxin inh: blocks Shiga toxin action in Vero cells; actives 9.2% (n = 290,000); Vero cells, Shiga toxin protein synthesis inhibition reporter; AID 2315; inhibition, % at 38.7 µM; in the data active = inhibition mostly above about 28%, no sharp cut-off; inactive = mostly below about 43%
LmPK inhibitor: LmPK (Leishmania mexicana) enzyme inhibition; Q27686; purified LmPK, Kinase-Glo ATP luminescence, 1 h; Potency, µM (highest dose often 57.5 µM), actives largely listed as inhibitors; actives 0.37% (n = 290,000)
Target sequence (Q27686 whole entry, looked up): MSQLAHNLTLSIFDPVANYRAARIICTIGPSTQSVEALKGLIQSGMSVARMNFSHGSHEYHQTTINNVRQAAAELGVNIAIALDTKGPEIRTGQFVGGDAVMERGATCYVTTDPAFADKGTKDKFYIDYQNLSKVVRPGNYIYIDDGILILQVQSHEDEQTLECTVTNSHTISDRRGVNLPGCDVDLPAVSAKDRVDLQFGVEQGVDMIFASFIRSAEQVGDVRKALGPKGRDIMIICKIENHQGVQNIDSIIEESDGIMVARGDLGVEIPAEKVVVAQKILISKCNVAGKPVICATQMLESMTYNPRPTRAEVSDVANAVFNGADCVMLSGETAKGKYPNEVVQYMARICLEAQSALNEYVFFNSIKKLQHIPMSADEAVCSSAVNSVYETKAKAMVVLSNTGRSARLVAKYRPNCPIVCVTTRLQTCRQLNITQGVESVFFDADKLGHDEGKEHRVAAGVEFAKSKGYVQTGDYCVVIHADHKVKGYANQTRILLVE
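Pyruvate kinase activity monitored as ATP production (luciferase luminescence). Conditions: 0.1 nM enzyme, 0.5 mM PEP, 0.1 mM ADP, 1 h, RT; normalized against uninhibited and no-enzyme wells.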
Giardia FBPA inh: inhibitors of Giardia lamblia fructose-1,6-bisphosphate aldolase; A8B2U2; purified Giardia FBPA; Potency, µM (highest dose often 59.6 µM), actives largely listed as inhibitors; actives 0.71% (n = 290,000); AID 2451; note: nearly all actives have a fitted effect of over 55% in size
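40 nM FBPA preincubated 10 min at RT with compound (up to 57.5 uM final), then substrate plus GAPDH/TPI/NAD/arsenate coupling and diaphorase/resazurin added. Fluorescence read after 20 min at RT, 525/598 nm.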
Hits are given with their value; – = inactive; ? = inconclusive; · = no result given; + = active, no number; [ ] = dose if it differs, or a comment. Compounds with a hit are over-represented: about 14% of the library has one in this group of screens. Unless noted, calls come from the whole dose curve; as a rule, active = well fitted curve in the direction sought with a large enough effect; inconclusive = small, poorly fitted or top-dose-only effect, or another doubt; inactive = no such curve, though single readings can be large; an effect the other way counts as inactive or inconclusive.

SMILES	CHX counter	NS1 function inh	Shiga toxin inh	LmPK inhibitor	Giardia FBPA inh
COc1ccccc1C1c2[nH]c3ccccc3c2CCN1Cc1ccc(NC(C)=O)s1 (stereo not given)	–	–	–	–	–
COc1cccc(NC(=O)[C@H](NC(=O)[C@@H]2Cc3ccccc3CN2)c2ccccc2)c1	30	–	–	–	·
CC1=N/C(=C/c2ccco2)C(=O)O1	–	·	–	–[11.5 µM]	?
CC1(C)CC(=O)c2c(O)cc(OCC(=O)Nc3ccc(CCO)cc3)cc2O1	15.5	–	–	–	–
C/C(=N/NC(=O)CNS(=O)(=O)c1ccccc1)c1ccc(Br)cc1	–	–	–	–	–
O=C(/C=C/N1CCOCC1)c1cc2ccccc2o1	27	–	71	–	–
O=C(c1ccccc1Cl)N1CCc2ccccc2C1	–	–	–	–	–
Cc1csc2nc(CSc3ccc(Cl)cc3)cn12	49	–	79	–	–
CC(C)(C)OC(=O)n1cc(C(=O)c2ccccc2O)cn1	–	–	–	–	–
COc1ccc(Nc2nc3ccccc3c(=O)s2)c(OC)c1	–	?	–	–	–
O=C(O)CC1(CC(=O)N2CCOCC2)CCCC1	–	–	–	–	–
CC1(C)C2CCC1(CS(=O)(=O)N1CCN(c3ccc(F)cc3)CC1)C(=O)C2 (stereo not given)	–	–	–	–	–
COc1ccc(CN2CCNC(=O)C2CC(=O)NC2CCCC2)c(C)c1C (stereo not given)	–	–	–	–	–
CCCc1nn(C)c(C(=O)Nc2ccccc2)c1Cl	91.8	–	72.1	–	–
CC[C@]1(OC(=O)CN)C(=O)OCc2c1cc1n(c2=O)Cc2cc3ccccc3nc2-1	·	–	·	·	·
O=C(O)Cc1sc(Nc2ccc(F)cc2)nc1-c1cccs1	30	·	60	–	–
O=C(NC(C(=O)c1ccccc1)N1CCCCCC1)c1ccco1 (stereo not given)	–	–	–	–	–
CCCCS(=O)(=O)N1CCCC(C(=O)NCC2CCCO2)C1 (stereo not given)	–	–	–	–	–
O=S(=O)(c1ccc(F)cc1)N1CCC2(CC1)OCCO2	–	·	–	–	–
CCOC(=O)C(C)n1cnc2c(cnn2-c2ccc(Cl)cc2)c1=O (stereo not given)	–	–	–	–	–
Cc1nnc2c(N3CCN(CCO)CC3)nc3ccccc3n12	–	–	–	–	–
O=S(=O)(Nc1cccc(S(=O)(=O)N2CCOCC2)c1)c1cccs1	–	–	–	–	–
NC(=S)N/N=C/c1ccc(-c2ccc(SC(F)F)cc2)o1	38	–	41	–	–
CC1CCC(NC(=O)CC(C)(C)Cc2nc3ccccc3c(=O)[nH]2)CC1 (stereo not given)	16.0	?	–	–	–
NCCNc1ncnc2ccc(Cl)cc12	·	–	·	·	·
SMILES	CHX counter	NS1 function inh	Shiga toxin inh	LmPK inhibitor	Giardia FBPA inh
O=C(c1cccc(C(=O)N2CCN(Cc3ccccc3)CC2)c1)N1CCN(Cc2ccccc2)CC1	–	–	–	–	–
COc1cc(/C=C/c2ccc(O)cc2)cc(OC)c1	55.8	·	83.6	–	–
O=c1c(-c2ccc3c(c2)OCCO3)coc2cc(O)cc(O)c12	37.5	–	72.7	–	–
CC1CCC(C(=O)O)NC1c1cccc(N2CCCC2=O)c1 (stereo not given)	·	·	·	·	–[12.9 µM]
Cc1ccc(-c2cc(C(=O)NCCc3ccc(S(N)(=O)=O)cc3)c3ccccc3n2)cc1	17	–	–	–	–
Cc1ccc(O)c(C(=O)c2cnn(-c3ccccc3)c2)c1	27	–	108	–	–
COc1cc(OC)c2c(-c3cccc(/C=C/c4ccc(F)cc4)c3)cc(=O)oc2c1	50.4	·	+	·	–
COC(=O)c1c(C)[nH]c(C(=O)C(Cc2ccccc2)N(C)C)c1C (stereo not given)	26	–	96	–	–
COc1cc(SC)ccc1C(=O)Nc1c(C)cccc1C	13	–	–	–	–
Cc1cccc(-n2ncc3c(N4CC(C)CC(C)C4)ncnc32)c1 (stereo not given)	39.2	–	79.5	–	–
O=C(CSCc1ccco1)c1ccc(Cl)s1	25.5	–	108.1	–	–
O=C(/C=C/c1cccs1)c1ccc(Br)cc1	40	–	–	–	·
COc1ccc(-c2nc3cnc(Oc4cccc(Cl)c4)nc3n(C3CC3)c2=O)cc1	·	·	·	·	–
Cc1cnc(CNc2cc(-c3cccc(NS(C)(=O)=O)c3)ncn2)cn1	·	·	·	·	–
CC(C)(C)C(=O)Nc1ccc(-c2cn3ccsc3n2)cc1	–	–	–	?	–
O=C(N/N=C/c1ccc(OC(=O)c2ccco2)cc1)c1ccncc1	–	–	–	–	–
COc1ccccc1CC(=O)N(Cc1ccccc1)c1ccc(C)cc1	–	–	–	–	·
COc1cccc(C(=O)NCC2(c3ccc(OC)c(OC)c3)CCCC2)c1	–	–	–	–	–
C=CCOc1cccc(/C=C/c2nc3ccccc3c(=O)[nH]2)c1	41	–	71	–	–
Cc1cc(=O)[nH]c(SCCCOc2ccc(F)cc2)n1	–	–	–	–	–
CCc1ccc(NC(=O)c2ccc(OC)c([N+](=O)[O-])c2)cc1	37	–	90	–	–
Cc1cccc2c3c(ccc12)C1=C(C(=O)C3=O)[C@@H](C)CO1	–	·	–	·	7.1µM
COCc1cc(C)nc2sc(C(=O)Nc3ccc(OC)cc3)c(N)c12	29	–	–	–	–
CCCCN(C)C(=O)Cn1cnc2sc(C)c(S(=O)(=O)N3CCN(c4ccccc4OC)CC3)c2c1=O	–	–	–	–	–
COc1ccc(OC)c(NC(=O)CSc2nnc(NC(=O)c3ccco3)s2)c1	–	–	–	–	·
SMILES	CHX counter	NS1 function inh	Shiga toxin inh	LmPK inhibitor	Giardia FBPA inh
COc1ccc(CNC(=O)c2ccc(Cl)c(NC3=NC4CS(=O)(=O)CC4S3)c2)cc1 (stereo not given)	–	–	–	–	–
CCc1ccc(NC(=O)CCS(=O)(=O)c2ccc3c(c2)CCN3C(C)=O)cc1	–	–	–	–	–
CN(c1ccc(O)cc1)c1nc(-c2ccccc2)cs1	62.5	–	+	–	–
O=C(Oc1ccccc1)N1CCC2(CC1)CN(c1ccncc1)C2	·	·	·	·	–
Cc1ccc(NC(=O)NCc2ccc3c(c2)OCO3)cc1C	23	–	43	–	–
O=C(c1ccc(F)cc1)N1CCN(S(=O)(=O)c2ccc(Br)cc2)CC1	–	–	–	–	·
Nc1ccc(N=Nc2ccccc2)c2cccnc12	48	–	90	–	–
O=C(NC(N1CCOCC1)C(Cl)(Cl)Cl)c1ccc(F)cc1 (stereo not given)	–	–	–	–	–
O=C(Oc1c(CN2CCOCC2)cc(Cl)c2cccnc12)c1ccccc1	–	·	–	–	?
Cc1cccc(OCC(=O)N(Cc2ccc(C)o2)C2CCS(=O)(=O)C2)c1 (stereo not given)	–	–	–	–	·
COc1ccc(Oc2ncc3nc(C)c(=O)n(C4CC4)c3n2)cc1	·	·	·	·	–
O=C(/C=C/c1ccc(Br)cc1)c1ccco1	29.2	–	64.0	–	–
O=C(NCCCN1CCOCC1)c1ccc2c(c1)N(Cc1ccc(Cl)cc1)C(=O)c1ccccc1S2=O (stereo not given)	–	?	–	–	–
O=C(Cn1nnc(-c2ccccc2F)n1)N1CCCCC1	35	–	50	–	–
CC(C)c1ccc(OCC(=O)NC2=NCCS2)cc1	69	·	98	–	–
CC(C)(C)CC(=O)Nc1ccc(-c2cn3cccnc3n2)cc1	39	–	72	–	–

Bioassay records (PubChem BioAssay)
